# High-throughput results as filed in PubChem BioAssay.
# A selection: hits, their analogues and other compounds. The true share with any hit is near 4.3%.
# NadD inh: blocks S. aureus nicotinate mononucleotide adenylyltransferase | purified NadD enzyme, colorimetric absorbance read-out | inhibition, % at 20 µM | hit rate 0.78% among 360,000; in the data active = inhibition above about 26%
# rCAG binder: binds r(CAG) RNA repeats; hit rate 1.3% among 370,000; r(CAG) RNA repeat, TO-PRO-1 dye displacement fluorescence; inhibition, % at 3 µM; AID 651821;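 active = inhibition above the plate cutoff, the mean of all test compounds on that plate plus 3 SD, cut at about 35% in these data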;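 note: higher means more dye released from RNA so lower well fluorescence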
# FAS-TE inh: inhibitors of human fatty acid synthase thioesterase domain | recombinant FAS-TE, OMFH fluorogenic substrate, fluorescence endpoint | hit rate 0.67% among 360,000 | inhibition, % at 15 µM | P49327 | AID 602261;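 active = compounds whose normalised, plate-corrected inhibition of enzyme fluorescence in the single-dose primary screen is 50% or more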
# NR3A LBD binder: modulators (binders) of human NR3A ligand-binding domain. hit rate 2.5% among 340,000. AID 1259313. Tm shift relative to glycine control, % at 25 µM. NR3A LBD differential scanning fluorimetry, Tm shift; 0% = protein alone, 100% = glycine-bound protein;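 active = melting temperature shift of at least 10% of the positive control shift, at one fixed dose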
# rCAG binder conf: r(CAG) RNA repeat binding, confirmation. shares compounds with rCAG binder. TO-PRO-1 dye displacement fluorescence. inhibition, % at 3 µM. hit rate 70% among 4,300;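 active = inhibition above a per-plate cutoff, the mean inhibition of sample wells plus 3 SD, cut at about 35% in these data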;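 note: loss of TO-PRO-1 fluorescence as compound displaces dye from 1x1 AA loop RNA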
# dCAG dye counter: disrupts DNA CAG TO-PRO-1 complex, flagging rCAG hits. inhibition, % at 3 µM. AID 652068. shares compounds with rCAG binder. hit rate 94% among 4,300. d(CAG) DNA oligo TO-PRO-1 dye displacement, fluorescence;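 active = inhibition above its plate's cutoff, the mean test-well inhibition plus 3 SD, cut at about 4.8% in these data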;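 note: hits displace the dye from DNA and so lower well fluorescence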
# dCAG dye DR: DNA CAG dye complex inhibition, dose response counter-screen | shares compounds with rCAG binder | DNA CAG/GTC duplex TO-PRO-1 dye displacement fluorescence | IC50, µM | hit rate 20% among 250; in the data active = IC50 below about 10 µM
# Numbers stand for hits; - = inactive; . = no result given.
SMILES,NadD inh,rCAG binder,FAS-TE inh,NR3A LBD binder,rCAG binder conf,dCAG dye counter,others
Clc1cccc(Cc2c(C3CCCCC3)nc3ccc(Br)cn23)c1,-,35.9,-,.,-,-,
O=C(CSc1ncnc2scc(-c3ccccc3)c12)Nc1ccc(C(=O)O)cc1,-,35,-,-,35,10,
O=C(CSCc1ccccc1)Nc1cccc(C(=O)Nc2ccccc2C(=O)O)c1,-,72,-,-,55,18,
Cc1nc2ccccc2c(=O)n1/N=C/c1ccccc1O,-,-,-,-,.,.,
O=C(O)CC/C(=C\c1ccc(N2CCCC2)c([N+](=O)[O-])c1)c1nc2ccccc2s1,-,70.3,-,-,88.5,52.9,
Cc1ccc(C)c(NC(=O)CSc2ncnc3nc[nH]c23)c1,-,-,-,-,.,.,
NNS(=O)(=O)c1ccc2c(c1)Cc1cc(S(=O)(=O)NN)ccc1-2,-,41.9,-,-,-,-,
Cc1cc(NC(=O)Cc2cccs2)no1,-,40,-,-,35,23,
CCCCNC(=O)C[C@H]1C[C@@]2(C(=O)OC)C(=C[C@H](C3CCCC3)O[C@@H]2C)N(CCC2=CCCCC2)C1=O,.,-,.,.,.,.,
COc1ccc(CN2C(=O)[C@@](O)(c3cccn3C)c3cc(F)ccc32)cc1,.,-,.,.,.,.,
CC(=O)N1CCc2c1cccc2S(=O)(=O)NC(CC(C)C)C(=O)Nc1ccc(F)cc1Cl (configuration not stated),.,-,.,.,.,.,
CCc1nnc(NS(=O)(=O)c2ccc(NC(=O)c3cc(Cl)ccc3Cl)cc2)s1,-,53.5,-,-,35.8,11.4,
COC(=O)c1ccc(NC(=O)Nc2ccccc2C)cc1,-,-,-,-,.,.,
COc1cc(/C=C(/C#N)c2ccc(F)cc2)ccc1OCc1ccc(C(=O)O)o1,-,52.0,-,-,45.5,10.2,
Cc1c(CCCC(=O)O)sc(N)c1C(=O)c1cccc(C(F)(F)F)c1,-,47,-,-,-,5.0,
COC(=O)[C@]12C[C@H](CC(=O)NCC34CC5CC(CC(C5)C3)C4)C(=O)N(Cc3ccccc3)C1=C[C@H](C(C)C)O[C@@H]2C1CC1,.,-,.,.,.,.,
Clc1cccc(Cc2c(-c3ccccc3)nc3ccc(Cl)cn23)c1,-,35.7,-,.,-,5.5,
CCCCN1CCS(=O)(=O)N(Cc2cn(Cc3cccc(Cl)c3)nn2)C(C(=O)OC)C1 (configuration not stated),.,-,.,.,.,.,
CC(=O)OCCCNc1cc(Sc2ccc(C)cc2)c2nonc2c1[N+](=O)[O-],-,-,-,-,.,.,
Cc1sc2nc3c(SC(C)C(=O)O)cc(C(=O)c4ccccc4O)cn3c(=O)c2c1C (configuration not stated),-,77,-,-,85,61,
O=C(CCc1ccccc1)N[C@H]1[C@H](OCc2ccccc2)CCC[C@@]12C(=O)N(Cc1ccccc1)c1ccccc12,.,-,.,.,.,.,
Cc1ccc(NC(=O)c2ccccc2NS(=O)(=O)c2ccc(F)cc2)cc1S(=O)(=O)N1CCCCC1,-,67,-,28,83,52,
CN(CCOC(=O)CC1C=CCC1)C1CN(Cc2cn(Cc3ccccc3Cl)nn2)S(=O)(=O)C1 (configuration not stated),.,-,.,.,.,.,
CCCCNC(=O)NS(=O)(=O)c1ccc(NC(=O)CSc2ncnc3scc(-c4ccc(C)cc4)c23)cc1,.,77,.,.,70,32,dCAG dye DR=-
O=C(CSc1ncnc2nc[nH]c12)Nc1nnc(SCc2ccc(Cl)c(Cl)c2)s1,-,41.5,-,-,60.5,23.9,
Cc1ccnc(OC(C(=O)O)C(OCc2ccccc2)(c2ccccc2)c2ccc(C(F)(F)F)cc2)n1 (configuration not stated),-,50,-,-,49,14,dCAG dye DR=-
O=C(O)c1cc(OCc2ccccc2)cc(OCc2ccccc2)c1,-,42.8,-,-,40.4,8.0,
